Experimental findings from PubChem BioAssay AID1851 (National Center for Advancing Translational Sciences (NCATS), 2009) are described below.

The term AC50 denotes the concentration giving half of the maximal activity seen.

Each structure is given as a SMILES string. Several values for one entry are separate records, joined by “and”; a condition that tells them apart may be missing. Equal entries are not always repeated. Screen size: about 16,000 compounds; about 5,800 (36%) were called active. Another 23% or so got no clear call; they are omitted. This is one part of the list. A number with no mark means an inactive call. Calls come from the whole dose curve; as a rule, active = well fitted curve in the direction sought with a large enough effect; inconclusive = small, poorly fitted or top-dose-only effect, or effect the other way; inactive = no such curve, though single readings can be large or run the other way.
% is set by controls: 0 for no effect and ±100 for the full control effect.

Chain of Cytochrome P450 2C19 (Homo sapiens) (P33261 whole entry, looked up): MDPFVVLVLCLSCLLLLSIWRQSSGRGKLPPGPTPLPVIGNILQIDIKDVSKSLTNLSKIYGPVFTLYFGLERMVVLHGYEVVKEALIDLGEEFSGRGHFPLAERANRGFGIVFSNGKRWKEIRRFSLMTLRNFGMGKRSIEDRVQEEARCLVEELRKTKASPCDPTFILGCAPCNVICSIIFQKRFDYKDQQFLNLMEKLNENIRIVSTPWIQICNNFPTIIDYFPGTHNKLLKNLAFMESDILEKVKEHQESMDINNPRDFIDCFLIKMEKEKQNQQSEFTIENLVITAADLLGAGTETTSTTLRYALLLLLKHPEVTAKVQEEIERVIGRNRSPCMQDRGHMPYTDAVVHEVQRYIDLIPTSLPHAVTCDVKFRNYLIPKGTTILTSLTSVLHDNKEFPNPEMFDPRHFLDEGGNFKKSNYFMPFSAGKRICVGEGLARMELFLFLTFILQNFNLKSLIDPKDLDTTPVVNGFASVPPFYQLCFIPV

This assay concerns the target Cytochrome P450 2C19 (Homo sapiens) (UniProt P33261). As to the kind of experiment: Cytochrome panel assay with activity outcomes. To be noted: recombinant CYP, pro-luciferin dealkylation, luminescence, p450-cyp2c19; series mostly up to 57.1 µM; activity, negative = inhibition: at the top concentration.
Consider `CCC1CCCCN1Cc1cc(OC)c(O)c([N+](=O)[O-])c1` (stereo not given), for which the “activity, negative = inhibition” value is -2.44%.
Regarding `O=C1CCC(c2ccccc2)(c2ccccc2)CC1`, the activity, negative = inhibition was 13.2% [at 11.4 µM].
For `CN(C)c1ncc2ncc(=O)n(Cc3cccs3)c2n1`, the AC50 is 10 µM (active).
Take `O=c1n(-c2ccccc2)c(=O)n2n1CC[C@H]1/C(=N\OCc3ccccc3)[C@H]3O[C@@H]3[C@@H](O)[C@@H]12`: the activity, negative = inhibition is 44.7% [at 11.4 µM].
Turning to `O=C(N/N=C/c1c[nH]c2ccc(Br)cc12)c1ccn(Cc2ccc(Cl)cc2)n1`, the AC50 is 3.55 µM (active).
Take `O=C1NC(=O)C(c2ccccc2[N+](=O)[O-])=C1Nc1ccc(O)c(Cl)c1`: the “activity, negative = inhibition” value was 1.11%.
Take `O=C(O)CC[C@]1(C(=O)O)CCC(=O)c2ccccc21`: the activity, negative = inhibition is 22.5% [at 11.4 µM].
For `C[C@H](CN(C)C)C(=O)c1ccccc1C(=O)O`, the activity, negative = inhibition is 12.3% [at 11.4 µM].
As for `O=C(c1cnc(N2CCN(c3ncccn3)CC2)c2ccccc12)N1CCN(c2ncccn2)CC1`, the AC50 is 10 µM (active).
As to `CCCCCCCCSc1nnc(CSc2nc3nc(C)cc(C)n3n2)o1`, the AC50 was 7.94 µM (active).
For `CN(C)Cc1ccccc1-c1cc(NCc2cccs2)ncn1`, the “activity, negative = inhibition” value is 7.11%.
Consider `COc1ccc(C2(CNC(=O)/C=C/c3ccco3)CCCC2)cc1OC`, for which the AC50 is 7.94 µM (active).
Regarding `CS(=O)(=O)Nc1cccc(-c2nc(Nc3ccc(F)cc3)c3ccccc3n2)c1`, the AC50 was 7.94 µM (active).
For the compound `O=C(Cc1cccc2ccccc12)N/N=C/c1ccc(Sc2nc3ccccc3s2)o1`, the AC50 is 0.891 µM (active).
In the case of `COc1ccc(-c2nc3cnc(N4CCNCC4)nc3n(Cc3ccc(F)cc3)c2=O)cc1`, the “activity, negative = inhibition” value is -35%.
With `CC(C)(C)N(NC(=O)Nc1ccc(Cl)c(Cl)c1)C(=O)c1ccccc1`, the AC50 is 1.26 µM (active).
On the same count and under the same terms, next, `CC(=O)OCc1c(C(F)(F)F)nn(C)c1Sc1ccccc1`: 0.891 µM (active); `Cc1ccc(OCCCN2C(=O)C(=O)c3cccc(C)c32)cc1`: 3.98 µM (active); `CC(=O)NC1(c2ccc(F)cc2)CCN(C(=O)Nc2ccc(F)cc2F)CC1`: 7.08 µM (active).
On the same count and under the same terms, next, `CCOC(=O)Cc1csc(NC(=O)c2ccc(S(=O)(=O)N3CCCCC3)cc2)n1`: 14.1 µM (active).
Regarding `COc1cc(NC(=S)NC(=O)c2c(OC)cccc2OC)ccc1NC(=O)c1cccs1`, the AC50 is 2 µM (active).
Take `Cc1nc2ccccn2c1C(=O)CSc1ccccc1Cl`: the AC50 was 2.82 µM (active).
For `N#Cc1cccc(-c2nc(NCc3cccs3)c3ccccc3n2)c1`, the “activity, negative = inhibition” value is -23.1%.
Consider `O=C1c2cccnc2C(=O)N1Cc1ccc(F)cc1`, for which the AC50 is 8.91 µM (active).
Consider `Cn1nccc1C(=O)Nc1ccc(Cl)cc1`, for which the AC50 is 31.6 µM (active).
For the compound `CC(=O)N1CCC2(CCCN(c3ncccn3)C2)CC1`, the “activity, negative = inhibition” value is -33.5%.
The same measure, in the same setting: next, `Cc1ccc(CS(=O)(=O)CCC(=O)NCCCOC(C)C)cc1`: -10.4%; `CN1CCN(c2ncc3nc(-c4cccs4)c(=O)n(-c4ccccc4)c3n2)CC1`: 22.2%.
Take `CCCC[C@@H]1CN2[C@H](c3ccc(Br)cc3)[C@@H](C)CC[C@H]2C(=O)O1`: the “activity, negative = inhibition” value was -43.3% [at 11.4 µM].
`COC(=O)[C@@]1(Cc2ccccc2)[C@H]2c3cc(C(=O)N4CCCC4)n(Cc4ccc(O)c(OC)c4)c3C[C@H]2CN1C(=O)c1ccccc1`: the AC50 is 0.501 µM (active).
On to `COc1ccc(C(O)P(=O)(OC(C)C)OC(C)C)cc1OC` (stereo not given), for which the AC50 was 3.55 µM (active).
For the compound `CCOC(=O)C1=C(N)n2c(s/c(=C/c3ccccc3)c2=O)=C(C(=O)OCC)C1c1ccccc1` (stereo not given), the “activity, negative = inhibition” value is 2.19%.
Consider `O=C(c1cnccn1)N1CCC2(CC1)CN(c1ccccn1)C2`, for which the “activity, negative = inhibition” value was -19.8%.
Take `COc1ccc(-c2ccc3c(n2)CCCN3C[C@H](O)CN2CCCc3nc(-c4ccc(Br)cc4)ccc32)cc1`: the activity, negative = inhibition is 0.393% [at 11.4 µM] and -39.5% [at 11.4 µM].
With `O=C(CN1C(=O)C2C3C=CC(C3)C2C1=O)Nc1ccc(C(=O)O)cc1` (stereo not given), the “activity, negative = inhibition” value is 7.63%.
In the case of `CN1C(=O)/C(=N\OC(=O)c2cccc3ccccc23)c2ccccc21`, the AC50 is 8.91 µM (active).
Consider `COC(=O)c1nn(-c2ccc(OC)cc2)c(=O)cc1Oc1cccc(Cl)c1`, for which the AC50 is 14.1 µM (active).
Take `O=C1C(=O)c2ccccc2C(O)=C1C1CCC(c2ccc(Cl)cc2)CC1` (stereo not given): the activity, negative = inhibition was -17% [at 25.6 µM].
For `CN1CCc2c(sc3c2c(=O)n(-c2ccccc2)c2nncn32)C1`, the “activity, negative = inhibition” value was -9.84%.
For the compound `Nc1nc(Cl)cc(N2CCOCC2)n1`, the “activity, negative = inhibition” value is -18.1%.
Regarding `CC1(C)CC(=O)C(C=NCCN2CCN(C(=S)Nc3ccc(F)cc3)CC2)=C(O)C1`, the AC50 was 10 µM (active).
With `COC(=O)[C@H]1C[C@@H]1[C@H](NC(=O)c1ccccc1)c1ccccc1`, the AC50 is 7.94 µM (active).
As to `CC(C)(Oc1ccc(Cl)cc1)C(=O)Nc1ccncc1`, the concentration at half-maximal activity (AC50) is 0.0562 µM (active).
Turning to `CC(C)(C)NC[C@@H](O)c1ccc(O)c(CO)n1`, the activity, negative = inhibition is 27.5% [at 11.4 µM].
Take `COc1cccc(Cn2c(=O)c(CCc3ccccc3)nc3cnc(N4CCNCC4)nc32)c1`: the AC50 was 25.1 µM (active).
On to `N[C@@H]1[C@@H]2[C@@H]3C[C@H]4N(CC[C@@]14C(=O)C(=O)O)CC3=CCO[C@@H]2CC(=O)O`, for which the activity, negative = inhibition is -13.5% [at 11.4 µM].
On to `COc1ccc(C(=O)O/N=C/c2ccc(S(=O)c3ccc(Cl)cc3)nc2)cc1` (stereo not given), for which the AC50 is 14.1 µM (active).
On to `Cc1ccc(Oc2nnc(-c3ccccc3)cc2C#N)cc1`, for which the “activity, negative = inhibition” value was -0.99%.
For the compound `O=C1CCc2cc(OCCCCc3nnnn3C3CCCCC3)ccc2N1`, the “activity, negative = inhibition” value is 28.7%.
Regarding `O=C(O)CCCCCNC(=O)c1ccccc1Br`, the “activity, negative = inhibition” value is -30.4%.
`CCN(CC)S(=O)(=O)c1cccc(C(=O)N[C@H](C(=O)OCC(=O)NC(=O)NC)C(C)C)c1`: the AC50 was 7.94 µM (active).
Consider `CC(C)(C)c1[nH]nc2c1C(c1ccc(OC(=O)c3ccco3)cc1)C(C#N)=C(N)O2` (stereo not given), for which the “activity, negative = inhibition” value is -28.5%.
As for `Cc1nc(N=Nc2ccc(S(=O)(=O)O)cc2S(=O)(=O)O)c(COP(=O)(O)O)c(C=O)c1O`, the AC50 entry is “inactive”.
Regarding `NC(=O)NC(=O)[C@H]1CCCC[C@@H]1C(=O)O`, the activity, negative = inhibition was 12.1% [at 11.4 µM].
Take `O=C1OCCC1Sc1nnc(-c2ccc(O)cc2)o1` (stereo not given): the AC50 was 10 µM (active).
With `O=[N+]([O-])c1ccc(CSCc2ccc(Cl)cc2)cc1`, the AC50 is 0.398 µM (active).
The same measure, in the same setting: next, `Cc1cccc(NC(=O)N(Cc2nc3ccccc3c(=O)[nH]2)C2CCCC2)c1`: 15.8 µM (active); `CC(=O)O[C@@H](C)C[N+](C)(C)C`: “inactive”.
On the same count and under the same terms, next, `CCCn1nc2cc(C(=O)NC3CCCc4ccccc43)ccc2c1OCC` (stereo not given): 28.2 µM (active); `CCC(=O)c1ccc(OCc2ccc(C(=O)OC)cc2)c(OC)c1`: 3.16 µM (active).
As to `N#C[C@H](c1ccccc1)N1CCCN([C@@H](C#N)c2ccccc2)C1c1ccccc1O` (stereo not given in full), the AC50 was 0.251 µM (active).
With `CCOc1ccc(N2C(=O)/C(=C/c3cccs3)N(CC(=O)OC)C2=S)cc1`, the “activity, negative = inhibition” value was -17.3%.
`COc1ccc(CNc2ncnc3ccc(-c4ccc(C(=O)N(C)C)cc4)cc23)c(OC)c1`: the AC50 is 15.8 µM (active).
In the case of `Clc1ccc([C@H](Cn2ccnc2)OCc2csc3c(Cl)cccc23)c(Cl)c1`, the AC50 was 0.251 µM (active).
As for `COc1cccc(-c2ccc3ncnc(NCc4ccc(OC)cc4OC)c3c2)c1`, the AC50 was 10 µM (active).
Take `CCC(=O)Nc1cccc(C(=O)/C=C/c2ccccc2)c1`: the AC50 was 5.62 µM (active).
The same measure, in the same setting: next, `COCCn1c(=O)c(-c2ccc(Cl)cc2)nc2cnc(Nc3ccccc3)nc21`: “inactive”; `N#Cc1ccc(-c2ccc(F)cc2)nc1Oc1ccc(Cl)c(Cl)c1`: 3.55 µM (active).
With `Cc1ccc(NC(=O)Nc2nc(-c3ccc(C)s3)cs2)cc1`, the AC50 was 6.31 µM (active).
As for `COCCn1nc2cc(C(=O)NCC34CC5CC(CC(C5)C3)C4)ccc2c1OC`, the “activity, negative = inhibition” value is -28.7%.
Consider `CC1(C)S[C@@H]2[C@H](NC(=O)[C@@H](N)c3ccccc3)C(=O)N2[C@H]1C(=O)O[C@H]1OC(=O)c2ccccc21`, for which the activity, negative = inhibition was -21% [at 25.6 µM].
Regarding `CCCC/C=C/C(NC(=O)c1ccco1)c1ccccc1` (stereo not given), the AC50 was 15.8 µM (active).
With `CO/N=C(/CNC(=O)c1cccc(Cl)c1)c1ccc(Cl)cc1`, the AC50 is 0.708 µM (active).
Turning to `COc1ccccc1CNc1ncncc1-c1ccccc1C(F)(F)F`, the AC50 was 1.58 µM (active).
Consider `CCOC(=O)C(=CNCC(=O)O)C(=O)OCC`, for which the “activity, negative = inhibition” value is -8.91%.
Consider `ON(CCc1ccncc1)Cc1ccccc1`, for which the AC50 was 0.316 µM (active).
For `COc1ccc(-n2c(=O)c(-c3cc(F)cc(F)c3)nc3cnc(N4CCNCC4)nc32)cc1`, the “activity, negative = inhibition” value was -25.9%.
For the compound `CN(c1ccc(C(=O)NCC2CCCO2)cc1)S(=O)(=O)c1ccccc1` (stereo not given), the “activity, negative = inhibition” value is -9.95%.
On to `CC(C)(C)c1ccc(NS(=O)(=O)c2ccc(N)cc2)cc1`, for which the AC50 is 0.398 µM (active).
Consider `O=C(Nc1ccccc1C(=O)O)c1ccc2ccccc2n1`, for which the “activity, negative = inhibition” value was -22.5%.
The same measure, in the same setting: next, `CN1CCc2c(c3c(n2C)CCN(C)[C@H]3c2ccccc2F)[C@@H]1c1ccccc1F`: -14.2%.
As for `CCc1nnc(NC(=O)CCC(=O)NCc2ccccc2OC)s1`, the “activity, negative = inhibition” value was 13.2%.
With `O=C1Cc2c([nH]c3ccc(Br)cc23)-c2ccccc2N1`, the “activity, negative = inhibition” value was -35.7%.
Take `Nc1ccccc1C(=O)/C=C\c1ccc2c(c1)OCO2`: the concentration at half-maximal activity (AC50) is 1 µM (active).
Regarding `CCn1c(SCC(=O)OC)nc2sc3c(c2c1=O)CCC3`, the AC50 is 8.91 µM (active).
The same measure, in the same setting: the same measure for `CC(=C/c1ccccc1)/C=N/n1cnnc1`: 0.355 µM (active).
Take `Oc1ccc(Cn2cc[nH]c2=S)cc1`: the “activity, negative = inhibition” value is 5.78%.
For the compound `O=S(=O)(N/N=C\c1ccc2c(c1)OCO2)c1ccc(Cl)cc1`, the AC50 is 0.794 µM (active).
Turning to `CCCCCCCCCCCCCCC[C@H](O)[C@H](N)CO`, the “activity, negative = inhibition” value was -7.82%.
For the compound `CN1CCN(c2ncc3nc(-c4ccc(Cl)cc4)c(=O)n(Cc4ccc(F)cc4)c3n2)CC1`, the “activity, negative = inhibition” value is -25.5%.
As for `CNc1ncnc2ccc(-c3ccccc3C#N)cc12`, the “activity, negative = inhibition” value is -33.6%.
With `O=C(COc1cccc2ccccc12)NNC(=O)c1cccs1`, the AC50 is 10 µM (active).
`CCOC(=O)C(C)Sc1ncc(OC)c(Sc2ccc(Cl)cc2)n1` (stereo not given): the AC50 is 3.55 µM (active).
Regarding `CO[C@H]1COC(=O)CCC[C@@H](C)[C@H](OC)COC(=O)[C@H]2CCCN2C(=O)C/C=C\[C@@H]1C`, the activity, negative = inhibition was -20.1% [at 11.4 µM].
Still for that read-out and setting: the same measure for `Nc1nccc(Nc2ccc(S(N)(=O)=O)cc2)n1`: -11.8% [at 11.4 µM].
